Assay outcomes (PubChem BioAssay)
Hits are enriched below; roughly 3% of the tested compounds scored in any of these assays.
PPC-1+TRAIL kill: compounds killing PPC-1 cancer cells with TRAIL present (potentiator screen, no TRAIL-free arm); PPC-1 cells + TRAIL, ATPLite viability luminescence; cell killing (% activity), % at 4 µM or 5 µM; 220,000 tested, 0.41% active;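 active = cell killing above 50% in the first pass at 4 µM, then a duplicate retest at 5 µM averaging 50% or more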;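 note: plate controls were cells with TRAIL plus DMSO for no effect and medium-only wells lacking cells for full effect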
SENP8 block-1: blocks human SENP8 cleavage of Nedd8 substrate; Q96LD8; recombinant SENP8, Nedd8 substrate fluorescence; 360,000 tested, 0.64% active; inhibition, % at 20 µM; in the data active = inhibition mostly above about 40%, no sharp cut-off; inactive = mostly below about 27%
Target sequence (Q96LD8 whole entry, looked up): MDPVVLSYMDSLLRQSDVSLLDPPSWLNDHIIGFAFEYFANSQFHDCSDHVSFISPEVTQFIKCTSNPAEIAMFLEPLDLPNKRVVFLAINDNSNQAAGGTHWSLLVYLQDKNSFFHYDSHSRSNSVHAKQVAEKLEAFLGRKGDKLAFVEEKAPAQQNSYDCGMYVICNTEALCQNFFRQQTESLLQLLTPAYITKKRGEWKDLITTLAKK
SENP7 block: SENP7 protease inhibition | 330,000 tested, 1.5% active | recombinant SENP7, Z-RLRGG-aminoluciferin luminescence, 40 min | inhibition, % at 5 µM | Q9BQF6;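 active = inhibition above about 50% at the single test dose, limit read from the data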;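 note: plate controls were DMSO with enzyme for no effect and no enzyme buffer wells for full effect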
Target sequence (Q9BQF6 706-1050 limits assumed): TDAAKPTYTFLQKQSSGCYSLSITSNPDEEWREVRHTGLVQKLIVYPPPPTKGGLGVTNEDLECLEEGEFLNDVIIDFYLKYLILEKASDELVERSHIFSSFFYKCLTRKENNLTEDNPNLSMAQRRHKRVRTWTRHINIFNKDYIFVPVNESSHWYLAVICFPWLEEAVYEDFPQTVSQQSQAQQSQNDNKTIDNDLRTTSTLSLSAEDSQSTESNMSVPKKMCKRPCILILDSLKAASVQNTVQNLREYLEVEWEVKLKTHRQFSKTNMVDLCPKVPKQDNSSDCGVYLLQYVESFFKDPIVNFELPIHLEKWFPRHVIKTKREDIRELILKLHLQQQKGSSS
C8 TRAIL sens: caspase-8 TRAIL sensitization; 360,000 tested, 1% active; inhibition (viability loss, TRAIL sensitization), % at 10 µM; AID 624354; NB7+C8 cells + TRAIL, ATPlite viability luminescence;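 active = compounds causing at least 50% loss of cell viability in the single-dose screen, relative to plate controls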
SENP8 block-2: SENP8 protease inhibition; Q96LD8; purified SENP8, Z-RLRGG-aminoluciferin cleavage, luminescence; inhibition, % at 10 µM; 330,000 tested, 1.2% active; AID 2540; in the data active = inhibition above about 50%
SENP6 block: inhibitors of human SENP6 protease | inhibition, % at 10 µM | Q9GZR1 | 330,000 tested, 1.8% active | Recombinant SENP6 catalytic domain, aminoluciferin luminescence;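 active = inhibition above about 50% at the single tested dose, limit read from the data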;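 note: plate controls were DMSO wells with enzyme for no effect and DMSO wells lacking enzyme for full effect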
SENP8 confirm: human SENP8 inhibition, confirmed; Recombinant SENP8, Z-RLRGG-aminoluciferin luminescence, 60 min; shares compounds with SENP7 block; 6,200 tested, 40% active; inhibition, % at 12.5 µM;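 active = mean inhibition across replicates above about 50%, limit read from the data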
SENP6 confirm: human SENP6 inhibition, confirmed. recombinant SENP6, Z-RLRGG-aminoluciferin luminescence. 6,200 tested, 58% active. shares compounds with SENP7 block. inhibition, % at 12.5 µM. AID 488915
SENP7 conf: confirmation of human SENP7 protease inhibitors | shares compounds with SENP7 block | recombinant SENP7, Z-RLRGG-aminoluciferin luminescence, 40 min | inhibition, % at 12.5 µM | 6,200 tested, 69% active | AID 488917
Casp3 select: caspase-3 inhibition (SENP selectivity assay); inhibition, % at 12.5 µM; shares compounds with SENP7 block; 6,200 tested, 60% active; purified caspase-3, Z-DEVD-aminoluciferin luminescence, 60 min;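 active = mean inhibition above about 50%, limit read from the data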;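 note: plate controls were enzyme with DMSO for no effect and wells without caspase-3 for full effect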
Luc interf: luminescence interference (SENP counter-screen); inhibition, % at 12.5 µM; Pre-incubated SENP8/Z-RLRGG-aminoluciferin, luciferase luminescence interference; 6,200 tested, 39% active; AID 488919; shares compounds with SENP7 block;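 active = mean inhibition above about 50% when retested at one dose, limit read from the data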;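 note: plate controls were DMSO wells with completed reaction for no effect and substrate without enzyme for full effect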
Numbers without * were called inactive; / = no result shown.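 Rule for the calls, unless noted: active = mean inhibition above about 50% in the one-dose retest (limit read from the data); inactive = the rest.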

SMILES	PPC-1+TRAIL kill	SENP8 block-1	SENP7 block	C8 TRAIL sens	SENP8 block-2	SENP6 block	SENP8 confirm	SENP6 confirm	SENP7 conf	Casp3 select	Luc interf
Cc1nc(-c2cc(-c3ccc(Cl)cc3)no2)cs1	/	16.9	92.4*	40.1	68.5*	75.9*	23.4	30.5	16.1	24.1	0.9
Cc1ccc(-c2nc(-c3nccc4ccccc34)oc2-c2ccccc2)cc1	18.6	-308.8	80.5*	38.1	47.7	69.5*	47.8	50.5*	83.8*	84.0*	72.2*
O=[N+]([O-])c1ccccc1-c1nc(-c2ccc(Br)o2)no1	5.0	-5.4	20.6	15.0	15.4	37.8	/	/	/	/	/
COc1ccc(Oc2cccc(Cl)c2CNC(=O)CCCC(=O)O)cc1	-2.9	13.6	-5.9	-3.6	-12.1	-5.5	/	/	/	/	/
CC(C)NC1=C(Cl)C(=O)c2ccccc2C1=O	31.6	51.7*	-6.7	17.8	33.6	55.9*	15.3	45.1	13.9	26.5	4.9
O=C(Nc1ccccc1)Nc1ccc2ncoc2c1	27.2	-9.8	62.5*	-11.9	25.2	-0.5	57.9*	53.4*	82.5*	66.9*	58.1*
CCOC(=O)c1cnc(Nc2nc3ccccc3o2)nc1CSc1nnc(C)s1	/	1.7	-6.4	18.8	-7.3	3.6	/	/	/	/	/
O=[N+]([O-])c1cccc(NN=Nc2ccccc2)c1	/	25.4	69.0*	3.3	70.0*	63.8*	71.1*	68.7*	88.5*	35.5	67.2*
Cc1ccc(S(=O)(=O)Oc2cccc(/C=N/Nc3ccc(C(=O)O)cc3)c2)cc1	-2.5	-140.5	61.9*	-2.4	88.4*	-4.8	13.9	95.9*	100.8*	17.7	89.6*
Cc1cc(-c2ccccc2)c2ccc(NC(=O)C(C)(C)C)nc2n1	/	-239.7	6.0	-3.8	5.4	-0.8	/	/	/	/	/
CC1CCc2c(sc(NC(=O)c3cccs3)c2C(=O)O)C1 (stereo not given)	/	-28.3	-3.9	21.5	76.3*	88.4*	85.6*	86.2*	91.9*	65.5*	86.1*
Cc1cccc(NS(=O)(=O)c2ccc3[nH]c(=O)[nH]c3c2)c1C	/	10.0	9.2	9.0	3.8	-1.4	/	/	/	/	/
O=C(Nc1ccc(Br)cc1)Nc1ccccc1Cl	16.7	18.9	93.5*	-1.0	67.5*	80.7*	-1.7	68.3*	90.3*	37.6	2.7
c1ccc(-c2noc(-c3ccc4ccccc4c3)n2)nc1	23.9	-63.7	100.0*	87.3*	96.2*	97.3*	93.7*	98.7*	101.0*	97.4*	59.5*
COc1cccc(C(=O)O/N=C(\N)c2ccc([N+](=O)[O-])cc2)c1	20.6	14.3	38.4	-1.2	-12.6	18.0	/	/	/	/	/
O=C(/C=C\c1ccccc1)Nc1nccs1	37.3	5.1	88.3*	31.2	60.9*	83.5*	59.0*	61.0*	94.9*	87.5*	19.4
CC(C)C[C@H](NC(=O)OC(C)(C)C)C(=O)N/N=C/c1ccc2nccnc2c1	44.8	-40.7	50.9*	-13.3	8.0	-11.7	-7.7	-2.6	4.7	0.5	-1.6
O=[N+]([O-])c1ccc(N2CCN(CCO)CC2)cc1Sc1ccccn1	2.7	18.8	-0.5	-0.5	1.3	-2.0	/	/	/	/	/
COc1ccc2c(c1)CCc1c(C(=O)NCCCn3ccnc3)noc1-2	10.1	-80.6	2.3	-4.3	-0.5	-1.4	/	/	/	/	/
CC1(C(=O)Nc2cccc(NS(C)(=O)=O)c2)Cc2c(-c3cccc(C(N)=O)c3)ccnc2O1 (stereo not given)	/	0.1	/	-1.7	/	/	/	/	/	/	/
CC(C)C(C(=O)NCc1ccccc1)N1CCN(C(=O)C2CCCO2)CC1 (stereo not given)	/	10.6	/	0.6	/	/	/	/	/	/	/
O=C(Nc1cccc(C(=O)O)c1)Nc1ccccc1Cl	12.6	-2.9	96.7*	20.9	93.4*	95.0*	97.7*	98.1*	102.8*	95.6*	75.4*
CC1=CC(C)(C)NC(=S)N1c1ccc(N(C)C)cc1	/	11.3	/	1.7	/	/	/	/	/	/	/
CCOc1ccc(N(C(C)C(=O)Nc2ccc(OC)cc2)S(C)(=O)=O)cc1 (stereo not given)	3.3	11.0	70.6*	-17.4	-9.3	-0.5	6.3	6.7	-7.5	-1.7	-3.6
CCOc1ccccc1NC(=O)C1CCN(S(=O)(=O)c2ccc(OC)c(OC)c2)CC1	22.0	14.7	71.3*	32.2	2.2	-9.0	1.7	5.9	7.2	3.9	2.6
SMILES	PPC-1+TRAIL kill	SENP8 block-1	SENP7 block	C8 TRAIL sens	SENP8 block-2	SENP6 block	SENP8 confirm	SENP6 confirm	SENP7 conf	Casp3 select	Luc interf
O=S(=O)(/N=C(/Nc1ccccc1F)c1ccccc1)c1ccccc1	-20.8	10.1	2.1	2.9	-4.4	-3.3	/	/	/	/	/
CCCCOCCCNC(=O)CN1C(=O)c2ccccc2C1=O	32.3	12.4	88.0*	-5.8	4.3	-27.1	-0.9	0.3	-1.2	-1.2	-3.7
Cn1ccc(C(=O)Nc2ccc(Br)cc2Br)n1	8.5	12.2	39.3	6.6	37.5	66.3*	43.3	44.5	65.1*	54.2*	20.5
CCN(CC)CCN(C(=O)CCOc1ccccc1)c1nc2ccc(F)cc2s1	-4.4	22.8	7.0	-14.3	-1.6	-19.2	/	/	/	/	/
COc1cccc(NC(=O)Nc2cc(Cl)ccc2C)c1	4.7	4.1	-1.3	21.4	-11.6	2.2	/	/	/	/	/
CCOC(=O)C1=C(COC(=O)c2ccc([N+](=O)[O-])s2)NC(=O)NC1C (stereo not given)	/	31.9	43.6	47.1	75.6*	74.7*	81.6*	87.3*	52.3*	17.7	-2.8
O=C1/C(=C/c2cccc(F)c2)Oc2cc(O)ccc21	/	-256.4	47.3	9.9	36.2	52.3*	70.0*	63.7*	80.8*	44.2	34.1
Cc1ccc(C(=O)NC2(O)C(=O)c3ccccc3C2=O)cc1C	-2.3	100.0*	60.5*	-1.7	63.9*	64.4*	70.1*	85.1*	74.3*	1.6	4.9
COc1ccc2oc(=O)c(-c3nc(C)cs3)cc2c1	-10.8	-294.1	91.6*	10.3	74.5*	48.2	-11.0	20.8	24.1	32.0	12.3
CCc1ccc(CNc2ccc(O)cc2)cc1	7.5	70.2*	23.6	-3.8	76.9*	81.3*	13.8	11.7	-0.9	5.8	5.3
O=S(=O)(c1ccccc1S(=O)(=O)N1CCCCC1)N1CCCCC1	13.9	11.7	-3.0	-1.1	9.0	6.3	/	/	/	/	/
